In all, about 1,400 compounds went through this assay and about 380 (27%) were called active. This is one part of the list. Values without a mark were called inactive.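 The calls were made as follows: active = mean inhibition above 50% across duplicate retests at 10 µM; inactive = the rest.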
experiment: inhibition of NALP1/ASC/caspase-1 reporter signal in yeast, confirmation, NALP1 inhibitor project, S. cerevisiae, luminescence, single concentration (AID 488841);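 also: plate controls were DMSO in galactose medium for no effect and cells in plain SD medium for full effect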; settings: S. cerevisiae NALP1/ASC/Caspase-1 reporter, beta-gal luminescence; at 10 µM; active compounds read high

| SMILES | inhibition |
| --- | --- |
| Cc1ccc2c(Cl)c(C)c(N3CCCCC3)nc2n1 | 55.4% (active) |
| CC(C)COC(=O)Nc1nnc(SCc2ccccc2F)s1 | 49.2% |
| O=S(=O)(Cc1cc(Sc2ccccc2)nc(-c2ccccc2)n1)c1ccccc1 | 19.4% |
| O=[N+]([O-])c1ccc(OCC(O)CN2CCN(c3ccccc3F)CC2)cc1 (configuration not stated) | 55.2% (active) |
| COc1ccc(Nc2cc(C)c3ccc(O)cc3n2)cc1 | 89.7% (active) |
| C=CCn1c(CNC(=O)c2cccs2)nnc1SCC(=O)Nc1ccc(C(=O)O)cc1 | 24.2% |
| O=C(COC(=O)c1ccc(-c2ccc([N+](=O)[O-])cc2)o1)NC(=O)NC1CCCCC1 | 37.8% |
| CCCOc1ccc(C(=O)C(CN2CCCC2)c2ccccc2)cc1 (configuration not stated) | 50.8% (active) |
| CNc1ccccc(-c2ccc3ccccc3n2)c1=O | 24.8% |
| O=C(Nc1cc(N2CCOCC2)ncn1)NC1(C(F)(F)F)Oc2ccc(Cl)cc2O1 (configuration not stated) | 30.7% |
| Cn1c2ccccc2c(=O)c2c(=O)n(C3CCCCCC3)c(C3CCCCC3)nc21 | 41% |
| S=C(NCCCc1ccccc1)Nc1ccc(Cl)cc1 | 86.3% (active) |
| c1ccc2sc(Sc3ncnc4sccc34)nc2c1 | 44.2% |
| CCOC(=O)N1CCN(c2c(NCCOC)c(=O)c2=O)CC1 | 26.4% |
| COc1ccc(OCCCC(=O)NCC(C)C)cc1 | 32.4% |
| COc1cc(OC)nc(-n2ncc(Br)c(Br)c2=O)n1 | 50% (active) |
| CCCCNCCOCCOc1ccc(Cl)cc1Br | 48% |
| CCCc1nc2ccc(NC(=O)c3ccco3)cc2c(=O)n1Cc1ccccc1Cl | 27% |
| Cc1cc(Cl)c(OCCOCCN2CCC(C)CC2)c(Br)c1 | 44.9% |
| O=C(c1ccc(Br)s1)N1CCN(C/C=C/c2ccccc2)CC1 | 50.6% (active) |
| CCOC(=O)/C=C/C(=O)Nc1nccs1 | 45.4% |
| CCOC(=O)C(=Cc1cc(=O)c(OC)co1)C(=O)OCC | 79.3% (active) |
| O=[N+]([O-])c1ccc(NC(=S)NCCc2ccc(F)cc2)cc1 | 85.5% (active) |
| C(#Cc1ccc(C#CCN2CCCC2)cc1)CN1CCCC1 | 17.6% |
| CC(=O)c1ccc(S(=O)(=O)N2CCCC2)cc1 | 23.6% |
| O=C(COc1ccc(Br)cc1Br)NC(=S)Nc1cccc(CO)c1 | 29.1% |

| SMILES | inhibition |
| --- | --- |
| O=C(CN1CCSC1=NCc1ccccc1)c1ccc(Cl)c(Cl)c1 | 52.2% (active) |
| CC1CCCCN1C(=S)Nc1ccc2nc3n(c(=O)c2c1)CCCCC3 (configuration not stated) | 35% |
| CCC(C)c1ccccc1NC(=O)CN1CCN(C/C=C/c2ccccc2)CC1 (configuration not stated) | 46.3% |
| Oc1c(Br)cc(Br)cc1C=Nc1ccc2c(c1)OCO2 | 48.6% |
| CC1CC(C)CN(S(=O)(=O)c2ccc(C(=O)NCc3ccc4c(c3)OCO4)cc2)C1 (configuration not stated) | 24.1% |
| CCC(=O)c1ccc(OCC(O)CN2CCN(c3cccc(C(F)(F)F)c3)CC2)cc1 (configuration not stated) | 49.5% |
| O=C(CCN1C(=O)c2ccccc2C1=O)N1CCN(C2c3ccccc3-c3ccccc32)CC1 | 18.4% |
| Cc1nc2cc(C(=O)NCc3ccc4c(c3)OCO4)ccc2n1-c1ccc(Br)cc1 | 43.1% |
| CCN(CC)CCN1C(=O)c2ccccc2NC1c1ccc(N(C)C)cc1 (configuration not stated) | 25.7% |
| CCCCC(C(=O)NC1CCCC1)N(Cc1ccco1)C(=O)Cn1nnc(-c2ccc(F)cc2)n1 (configuration not stated) | 27.3% |
| Cc1ccc(OCCCCN2CCCCC2)c(Br)c1 | 41.6% |
| COC(=O)c1c(S(=O)(=O)NCc2ccccc2)sc(C(=O)O)c1C | 22% |
| O=C(Nc1ccc(Cl)c(Cl)c1)Oc1ccc(NC(=O)c2ccco2)cc1 | 52.8% (active) |
| O=C(O)C1(c2ccccc2)CCN(S(=O)(=O)c2ccc(Br)cc2)CC1 | 32.4% |
| CC(=O)Nc1ccc(C(=O)CSc2nnc(Cc3ccccc3)o2)cc1 | 11.8% |
| CNc1nc(SCc2ccccc2Cl)nc2c1CCCC2 | 99% (active) |
| CC1=NN(c2ccc(C)cc2C)C(=O)C1C(c1cccc(O)c1)C1C(=O)N(c2ccc(C)cc2C)N=C1C (configuration not stated) | 38% |
| Cc1ccc(/C(N)=N/OC(=O)c2ccc3c(c2)OCO3)cc1 | 77.3% (active) |
| O=C(/C=C/c1ccccn1)c1ccc(Br)cc1O | 67.5% (active) |
| CC(C)NC(=O)CSc1nc(-c2ccccc2)cs1 | 56.1% (active) |
| COc1cc(/C=C2\SC(=Nc3ccc(F)cc3)N(c3ccc(F)cc3)C2=O)ccc1OCC(=O)O | 26.6% |
| O=C(c1nnsc1S(=O)c1ccc(Cl)cc1)N1CCOCC1 (configuration not stated) | 76.7% (active) |
| COc1ccc(-c2nc3c(c(=O)[nH]c(=O)n3Cc3ccccc3)n2C)cc1 | 27.9% |
| CC(C)(C#CCN1CCCCC1)OCCOC(c1ccccc1)c1ccccc1 | 28.1% |
| COC(=O)N/N=C/c1ccc(OC(=O)c2ccco2)c(OC)c1 | 22.6% |
| S=C(NC1CCCCC1)NN(c1ccccc1)c1ccccc1 | 21.3% |

| SMILES | inhibition |
| --- | --- |
| CC1(C)NC(=O)N(CCCCOc2ccc3ccccc3c2Cl)C1=O | 38.6% |
| COc1ccc2c(c1)C1=NN(/C(C)=C/C(C)=O)C(c3ccc(F)cc3)C1CC2 (configuration not stated) | 42.4% |
| COC(=O)c1ccc(Cn2cnc3c(cnn3-c3ccc(Cl)cc3)c2=O)o1 | 34.6% |
| c1ccc2c(Nc3nc(N4CCOCC4)c4ccccc4n3)cccc2c1 | 93.2% (active) |
| COc1ccc2c(c1)C1=NN(/C(C)=C/C(C)=O)C(c3cccc(F)c3)C1CC2 (configuration not stated) | 42.1% |
| COC(=O)c1ccccc1NC(=O)C1CCCN(S(=O)(=O)c2ccc(OC)cc2)C1 (configuration not stated) | 66.3% (active) |
| COC(=O)c1cc(=O)n(-c2ccc(F)cc2)c(=Nc2ccc(F)cc2)s1 | 33.2% |
| O=C(Nc1ccccc1)N1CCc2ccccc2C1 | 62% (active) |
| CC(C)(C)C1=CC(=O)C(=O)C(C(C)(C)C)=C1 | 20% |
| Cc1ccc(S(=O)(=O)N(C)C)cc1NC(=O)Nc1ccccc1F | 21.1% |
| O=C(c1cnn2ccccc12)N1CCc2ccccc21 | 58% (active) |
| O=c1c(F)cn(C2CCCO2)c(=O)n1Cc1c(F)cccc1Cl (configuration not stated) | 26.9% |
| COc1ccc(C(=O)/C=C/c2ccc(OC)c(CN3CCOCC3)c2)cc1 | 63.4% (active) |
| Cn1c(SCC(=O)NC(c2ccccc2)c2ccccc2)nnc1-c1cccs1 | 34% |
| CC(OC(=O)CC(NC(=O)c1ccccc1Cl)c1ccccc1)C(=O)Nc1cccc(Cl)c1Cl (configuration not stated) | 29.8% |
| Cn1c(N)c(C(=O)COC(=O)C2(c3ccc(Cl)cc3)CCCC2)c(=O)n(C)c1=O | 28.2% |
| CCCn1c(-c2cccnc2Cl)nc2cc(Cl)c(Cl)cc21 | 41.4% |
| Cc1ccc(C(=O)Oc2ccc3c(c2)ncn3C)cc1 | 47.5% |
| COn1c2c(c3c4nonc4ccc31)CCCC2 | 30.4% |
| Cn1c(/C(C#N)=C/C2CC=CCC2)nc2ccccc21 (configuration not stated) | 37% |
| COc1cc(C)ccc1OCCOCCOc1ccc([N+](=O)[O-])cc1 | 53.3% (active) |
| COc1ccc(C2=NN3C(=O)c4c(ccc(OC)c4OC)C3C2)cc1 (configuration not stated) | 37.6% |
| CC(C)c1nc(SCC(=O)Nc2ccc3c(c2)OCCO3)n[nH]1 | 19.3% |
| CN1CCN(S(=O)(=O)c2ccc(NC(=S)NC(=O)C(C)(C)C)cc2)CC1 | 26.6% |
| COc1ccc(CN2CCNC(=O)C2CC(=O)N(Cc2nccn2C)C(C)C)c(OC)c1 (configuration not stated) | 14.8% |
| CCn1c2ccccc2c2cc(NC(=O)c3ccc(C)c([N+](=O)[O-])c3)ccc21 | 42.1% |

| SMILES | inhibition |
| --- | --- |
| O=C(O)Cn1nc(-c2ccccc2)oc1=O | 27.4% |
| O=C(CSc1nnnn1C1CCCCC1)N1c2ccccc2Sc2ccccc21 | 35.8% |
| FC(F)(F)C(F)(F)c1nnc2ccc(-n3ccnc3)nn12 | 23% |
| Fc1ccc(Nc2ccnc(Nc3ccc(F)cc3)n2)cc1 | 29.5% |
| COc1ccc(CCNCc2ccc(OCc3ccccc3)cc2)cc1 | 78.5% (active) |
| Clc1ccc2c(N/N=C/c3ccccc3Br)ccnc2c1 | 39% |
| OC(CNCCC1C=Nc2ccccc21)Cn1c2ccc(Cl)cc2c2cc(Cl)ccc21 (configuration not stated) | 40.7% |
| O=C(/C=C/c1cccc([N+](=O)[O-])c1)c1ccco1 | 38.9% |
| COc1ccc2c(c1)NC(=O)CC(c1ccccc1)=N2 | 43.5% |
| CCCCCCCCNC(C)C(O)c1ccc(SC(C)C)cc1 (configuration not stated) | 46.5% |
| CCOC(=O)C1CCCCN1Cc1cccc(F)c1 (configuration not stated) | 19.9% |
| Cc1[nH]n(-c2ccccc2)c(=O)c1C(C[N+](=O)[O-])c1ccc(Cl)cc1 (configuration not stated) | 77.5% (active) |
| CCOc1nc(-c2ccccc2Cl)ccc1C#N | 42.2% |
| CCCCCCCCCCCCCCCCn1cc[n+](C)c1 | 84.8% (active) |
| O=C(Nc1ccc(Nc2ccccc2)cc1)C(Cl)Cl | 78.8% (active) |
| Brc1cccc(OCCCCN2CCCCC2)c1 | 29.7% |
| O=C(N/N=C\c1cccc([N+](=O)[O-])c1O)C1COc2ccccc2O1 (configuration not stated) | 56.7% (active) |
| CN(C)CCN(C(=O)/C=C/c1cccs1)c1nc2c(F)cc(F)cc2s1 | 51.6% (active) |
| COc1ccc(N2C(=O)C3[C@@H](C2=O)C2(Cl)C(Cl)=C(Cl)C3(Cl)C2(OC)OC)cc1 (some centres not stated) | 42% |
| COc1ccc(C(=O)Nc2ccc(S(=O)(=O)Nc3nccc(C)n3)cc2)cc1OC | 31.2% |
| O=C(NCc1ccco1)c1cnn2c1NC(c1ccc(Br)cc1)CC2C(F)(F)F (configuration not stated) | 50.6% (active) |
| Cc1ccccc1N(CC(=O)N/N=C/c1ccccc1Cl)C(=O)c1ccccc1 | 32% |
| O=C1/C(=C/c2ccccc2)CCCc2ccccc21 | 57.9% (active) |
| O=C(COC(=O)c1cccs1)Nc1nc(-c2ccccc2)cs1 | 34% |
